From PubChem BioAssay
CF NFkB block – blocks PAF-induced NF-kB reporter in cystic fibrosis cells; KKLEB NF-kB-GFP reporter, GFP fluorescence overnight; inhibition, % at 5 µM; 360,000 tested, 0.86% active; AID 588850;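 active = at least 50% inhibition at 5 µM, scaled per plate between neutral and stimulator controls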;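 note: PAF is a Pseudomonas aeruginosa culture filtrate used as stimulus; plate controls were PAF-stimulated DMSO wells for no effect and unstimulated DMSO wells for full effect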
Peg3 prom inh – Peg3 promoter activity inhibition; 360,000 tested, 1.7% active; inhibition, % at 20 µM; HeLa PEG-Prom luciferase reporter, luminescence, overnight;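 active = inhibition of at least 50% at 20 µM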
HIF-2a block – HIF-2a inhibition | 786-0 RCC cells HIF-2a reporter, luciferase luminescence, overnight | inhibition, % at 18.8 µM | 360,000 tested, 0.72% active | AID 624352;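 active = inhibition of the luminescence signal of 40% or more relative to plate controls, in a single-dose primary screen at 18.75 µM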
MITF TRPM1 inh – MITF TRPM1 promoter inhibition in SK-MEL-5 cells; inhibition, % at 12.5 µM; SK-MEL-5 TRPM1 promoter luciferase, 24 h; 330,000 tested, 0.83% active; AID 488899;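 active = mean inhibition across replicates of 60% or more, whatever share of single replicates reaches that level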
ABHD5-PLIN5 inh – inhibitors of human ABHD5-perilipin-5 interaction. Q00G26+Q8WTS1. Split G. princeps luciferase complementation, luminescence, 4 h. inhibition, % at 4 µM. 360,000 tested, 0.78% active;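 active = inhibition above the mean inhibition across every tested compound plus 3 SD, cut at about 22% in these data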;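 note: 0% = DMSO only wells and the 100% control is not disclosed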
KKLEB cytotox – reduces viability of KKLEB cystic fibrosis airway cells. AID 602141. activity change (cytotoxicity), % at 5 µM. 360,000 tested, 0.36% active. KKLEB CF airway cells viability, ATPlite luminescence, overnight; stronger effect = lower value; cells stimulated with P. aeruginosa culture filtrate;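 active = corrected activity change at or below -50% at 5 µM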
Numbers without * were called inactive; nt = no result shown. Rows were chosen to be rich in hits. Some 3% of all compounds tested hit in one or more screens of this group.

SMILES | CF NFkB block | Peg3 prom inh | HIF-2a block | MITF TRPM1 inh | ABHD5-PLIN5 inh | KKLEB cytotox
CN(/N=C/c1cc(Br)cc(Br)c1O)c1cccc(C(F)(F)F)n1 | 46 | 57* | 13 | 4 | -7 | -12
O=C(N/N=C\c1cc(Br)ccc1O)c1ccc(S(=O)(=O)N2CCCCC2)cc1 | 22 | 29 | 14 | 74* | -6 | -19
CC(=O)NC(c1ccc(C)cc1)c1cc([N+](=O)[O-])c2cccnc2c1O (stereo unspecified) | 11 | 54* | 24 | -6 | 6 | 7
O=C(COC(=O)c1cc(S(=O)(=O)N2CCOCC2)ccc1F)c1ccc[nH]1 | -9 | -7 | 19 | 3 | 3 | 4
C[C@@H]1C[C@H]2[C@@H]3CCC4=CC(=O)C=C[C@]4(C)[C@@]3(F)[C@@H](O)C[C@]2(C)[C@H]1C(=O)CO | 72* | -6 | 31 | -8 | 6 | 10
CCC(=O)Nc1c2c(nn1-c1ccc(F)cc1)CS(=O)(=O)C2 | 2 | 3 | 14 | -14 | -4 | 11
CCNc1ccc(Br)cc(C(=O)/C=C/c2c(Cl)cccc2Cl)c1=O | -8 | 104* | 68* | 83* | 44* | 5
C(=NN=C(NN=Cc1cccs1)NN=Cc1cccs1)c1cccs1 | -21 | 78* | -123 | -7 | -24 | 1
COC(=O)c1cn(CC(C)n2c(=O)c3ccccc3n2Cc2cc(C(C)C)no2)nn1 (stereo unspecified) | nt | nt | -3 | nt | -3 | nt
COc1cc(NC(=O)c2cccc([N+](=O)[O-])c2)ccc1NC(=O)c1ccco1 | -26 | -18 | -42 | -13 | -4 | 18
COc1ccc(/C=C2\SC(=S)N(CCC(=O)NC3C=CS(=O)(=O)C3)C2=O)cc1 (stereo unspecified) | 12 | -47 | 75* | 16 | -1 | 8
O=C(NCC(F)(F)F)c1ccc(S(=O)(=O)Nc2ccccc2N2CCCC2)cc1 | -22 | 15 | 12 | 7 | -7 | 4
Cn1cnc(S(=O)(=O)Nc2ccc(OC(F)F)cc2)c1 | -11 | 2 | 16 | -48 | -11 | 5
O=C(Nc1ccc(O)cc1)c1cc2ccccc2c(=O)s1 | 41 | -350 | -275 | -101 | 0 | 9
COc1ccccc1C(=O)NCCNc1nc2cc(C)cc(C)c2cc1C#N | 10 | 20 | 9 | 8 | -5 | -9
CCN(CC)CCNC(=O)C1CCN(S(=O)(=O)c2c(C)noc2/C=C/c2ccccc2F)CC1 | 2 | 25 | 1 | 77* | 18 | -1
Cc1ccc(S(=O)(=O)c2cn(C)c3cc(N4CCN(C)CC4)c(F)cc3c2=O)c(C)c1 | 5 | 76* | 18 | 18 | 2 | -12
CCOC(=O)C1(Cc2ccc(OC)cc2)CCN(C(=O)c2cncs2)CC1 | 24 | -54 | -57 | -16 | -3 | -6
COc1cc(OC)cc(C(=O)NC(=S)Nc2cc3oc4ccccc4c3cc2OC)c1 | 55* | 38 | 6 | 8 | 3 | -52*
Cc1cc(C(=O)COC(=O)Cc2n[nH]c(=O)c3ccccc23)c(C)n1-c1ccc2c(c1)OCCO2 | 10 | 25 | -2 | 11 | 4 | 4
COc1ccc(Cl)cc1N/C(N)=N/c1nc(C)cc(=O)[nH]1 | 6 | -15 | 3 | 6 | 4 | -4
CCc1nc2ccc(C(=O)N3CCN(C(=O)c4ccco4)CC3)cn2c1N(C)C(=O)COc1ccccc1 | -8 | -3 | 2 | nt | -2 | 2
Cc1cccc(C)c1NC(=O)CSc1nnc(-c2ccco2)c(-c2ccco2)n1 | -12 | 10 | 4 | -1 | 23* | 2
Cc1cc(N/N=C/c2ccc(O)cc2)c2cccc(C)c2n1 | -152 | 110* | 11 | 51 | 1 | 8
O=C(Nc1cccc(Cl)c1N1CCCC1)c1ccc([N+](=O)[O-])o1 | 10 | 10 | 7 | 23 | 8 | -3
Cc1c(CCC(=O)N[C@@H](CCCNC(N)=O)C(=O)O)c(=O)oc2cc3oc4c(c3cc12)CCCC4 | -1 | -74 | 67* | 23 | -9 | 5
Cc1cc2nc(-c3ccc[nH]c3=O)n(Cc3ccccc3F)c2cc1C | 2 | -29 | -13 | 2 | -8 | -25
